# Records with an inconclusive call do not appear. A call without a number means that no potency is given here. Values without a mark were called inactive. Calls of active or inactive are those of the source. Calls follow the shape of the dose curve; as a rule, active = well fitted curve in the direction sought with a large enough effect; inconclusive = small, poorly fitted or top-dose-only effect, or another doubt; inactive = no such curve, though single readings can be large; an effect the other way counts as inactive or inconclusive.
# How the values were obtained:
# [1] = system: CASKI; experiment: Primary qHTS to identify gynecologic anti-cancer compounds using libraries of approved drugs and bioactive compounds (AID 1345084); conditions: Gynecologic cancer cell panel viability, ATPlite luminescence, 48 h; series mostly up to 57.5 µM; also: nearly all actives have a fitted effect of over 55% in size
# How it was run: (§1)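 Luminescence from the ATPlite ATP-monitoring reagent indicates viable cell number; lower signal means cytotoxicity. Cells received compound 16 h after seeding and were exposed for 48 h across five concentrations.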
# [2] = system: Es-2; experiment: as above; conditions: Gynecologic cancer cell panel viability, ATPlite luminescence, 48 h; series mostly up to 57.5 µM
# How it was run: as §1
# [3] = system: HeLa; experiment: as above; conditions: Gynecologic cancer cell panel viability, ATPlite luminescence, 48 h; series mostly up to 57.5 µM
# How it was run: as §1
# [4] = system: Hek293T; experiment: as above; conditions: Gynecologic cancer cell panel viability, ATPlite luminescence, 48 h, control line for the selectivity index; series mostly up to 57.5 µM
# How it was run: as §1
# [5] = system: OV90; experiment: as above; conditions: Gynecologic cancer cell panel viability, ATPlite luminescence, 48 h; series mostly up to 57.5 µM
# How it was run: as §1
# [6] = system: PA-1; experiment: as above; conditions: Gynecologic cancer cell panel viability, ATPlite luminescence, 48 h; series mostly up to 57.5 µM
# How it was run: as §1
# [7] = system: SKOV3; experiment: as above; conditions: Gynecologic cancer cell panel viability, ATPlite luminescence, 48 h; series mostly up to 57.5 µM
# How it was run: as §1
# [8] = system: Tov-21-G; experiment: as above; conditions: Gynecologic cancer cell panel viability, ATPlite luminescence, 48 h; series mostly up to 57.5 µM
# How it was run: as §1
# [9] = system: Tov112D; experiment: as above; conditions: Gynecologic cancer cell panel viability, ATPlite luminescence, 48 h; series mostly up to 57.5 µM
# How it was run: as §1
# [10] = system: CAOV3; experiment: as above; conditions: Gynecologic cancer cell panel viability, ATPlite luminescence, 48 h; series mostly up to 57.5 µM
# How it was run: as §1
# [11] = system: JEG-3; experiment: as above; conditions: Gynecologic cancer cell panel viability, ATPlite luminescence, 48 h; series mostly up to 57.5 µM
# How it was run: as §1
# [12] = qHTS assay to identify inhibitors of the type 1 interferon - major histocompatibility complex class I in skeletal muscle: Counter screen cell viability and HiBit confirmation (AID 1347412); conditions: iHSKM muscle cells + IFN-b, HiBiT or CellTiter-Glo, 24 h; HiBiT; also: nearly all actives have a fitted effect of over 60% in size
# How it was run: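 Luminescence read-out: Nano-Glo HiBiT lytic signal from C-terminally HiBiT-tagged HLA-B in CRISPR-edited human myoblasts, plus CellTiter Glo ATP as viability counter screen. IFN-beta 4.0 ng/ml; 24 hrs treatment at 37 C, 5% CO2.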
# Potency is read from the fitted curve at half-maximal effect.
structure (smiles),measurement,setting,value
C=CC(C)(O)CC/C=C(/C)COC(=O)C(C)C1CCC(C)(C=C)O1 (stereo unspecified),Potency,[1],inactive
same,Potency,[2],inactive
same,Potency,[3],inactive
same,Potency,[4],inactive
same,Potency,[5],inactive
same,Potency,[6],inactive
same,Potency,[7],inactive
same,Potency,[8],inactive
CO[C@@H]1CC(OC2CCC3(C)C(CCC45CCC(C6=CC(=O)OC6)C(C)(CCC43)C5=O)C2)O[C@H](C)[C@@H]1O[C@@H]1O[C@H](CO[C@@H]2O[C@H](CO)[C@@H](O)[C@H](O)[C@H]2O)[C@@H](O)[C@H](O)[C@H]1O (stereo partly specified),"activity change, negative = cytotoxicity",[1],-0.149% [at 11.6 µM]
same,Potency,[2],3.16 µM (active)
same,"activity change, negative = cytotoxicity",[5],-22.2% [at 11.6 µM]
same,Potency,[8],3.16 µM (active)
same,Potency,[9],2.82 µM (active)
COc1cc(CCO)ccc1O[C@@H]1O[C@H](CO)[C@@H](O)[C@H](O)[C@H]1O,Potency,[10],inactive
same,Potency,[5],inactive
CCS(=O)c1nc(-c2cccc(OCc3ccccc3)c2)cc(C(F)(F)F)n1 (stereo unspecified),Potency,[1],inactive
same,Potency,[2],inactive
same,Potency,[3],inactive
same,Potency,[5],inactive
same,Potency,[7],inactive
same,Potency,[8],inactive
same,Potency,[9],inactive
C=CC(=O)Nc1ccc(CN2C(=O)N(c3cc(OC)cc(OC)c3)Cc3cnc(Nc4ccc(N5CCN(C)CC5)cc4)nc32)cc1,Potency,[1],14.1 µM (active)
same,Potency,[2],inactive
same,Potency,[4],inactive
same,Potency,[5],inactive
same,Potency,[6],inactive
same,Potency,[7],15.8 µM (active)
CC(=O)O[C@H]1CC(C)(C)CC2[C@]13CO[C@@]21CCC2[C@@]4(C)CC[C@H](O[C@@H]5OC[C@H](O[C@@H]6O[C@H](CO)[C@@H](O)[C@H](O)[C@H]6O[C@@H]6OC[C@@H](O[C@@H]7O[C@H](CO)[C@@H](O)[C@H](O)[C@H]7O)[C@H](O)[C@H]6O)[C@H](O)[C@H]5O[C@@H]5O[C@H](CO)[C@@H](O)[C@H](O)[C@H]5O)[C@@](C)(CO)C4CC[C@@]2(C)[C@]1(C)C[C@H]3O (stereo partly specified),"activity change, negative = cytotoxicity",[1],-12% [at 6.55 µM]
same,"activity change, negative = cytotoxicity",[3],-20% [at 6.55 µM]
same,Potency,[4],2.82 µM (active)
C=C(C)C(=O)OC1CC2(C)OC(=CC2=O)C(=C)CC2OC(=O)C(=C)C12 (stereo unspecified),Potency,[1],inactive
same,Potency,[2],4.47 µM (active)
same,Potency,[3],inactive
same,Potency,[4],6.31 µM (active)
same,Potency,[11],inactive
same,Potency,[6],7.94 µM (active)
same,Potency,[7],10 µM (active)
same,Potency,[8],4.47 µM (active)
C=CC(=O)Nc1cccc(Nc2nc(Nc3ccc(NC4CN(CCF)C4)cc3OC)ncc2C(F)(F)F)c1,Potency,[1],17.8 µM (active)
same,Potency,[2],inactive
same,Potency,[11],inactive
same,Potency,[7],12.6 µM (active)
Nc1nc(O)c(C2=C3C(=Nc4ccccc43)C(=O)NCC2)[nH]1,Potency,[1],inactive
same,Potency,[2],inactive
same,Potency,[3],inactive
same,Potency,[4],inactive
same,Potency,[5],inactive
same,Potency,[6],inactive
same,Potency,[8],inactive
same,Potency,[9],inactive
C=C(C=O)[C@]1(O)C[C@@]2(C)C(=CC1=O)C=C[C@H](OC(=O)/C=C/C=C/[C@H](C)CC)[C@@H]2C,Potency,[1],inactive
same,Potency,[2],inactive
same,Potency,[3],inactive
same,Potency,[11],inactive
same,Potency,[9],inactive
CCc1cc(C(N)=O)ccc1-n1nc(C(C)C)c2c(-n3cnc(-c4cnn(C)c4)c3)ccnc21,Potency,[1],inactive
same,Potency,[2],inactive
same,Potency,[3],inactive
same,Potency,[11],inactive
same,Potency,[8],3.55 µM (active)
Nc1nc(Nc2ccc3c(c2)CCC(N2CCCC2)CC3)nn1-c1cc2c(nn1)-c1ccccc1CCC2 (stereo unspecified),Potency,[10],7.94 µM (active)
same,Potency,[11],inactive
same,Potency,[5],inactive
same,Potency,[7],7.08 µM (active)
same,Potency,[8],22.4 µM (active)
COc1cccc(-c2cn(-c3ccc(CCN4CCC(O)CC4)cc3)c3ncnc(N)c23)c1,Potency,[10],14.1 µM (active)
same,Potency,[5],28.2 µM (active)
same,Potency,[6],12.6 µM (active)
same,Potency,[7],8.91 µM (active)
same,Potency,[8],17.8 µM (active)
C=C1C(=O)O[C@@H]2[C@H]1CC(=O)[C@H](C)[C@@](O)(C(=O)/C=C/C)[C@H]2OC(=O)C(C)CC (stereo partly specified),Potency,[1],10 µM (active)
same,Potency,[3],inactive
same,Potency,[4],10 µM (active)
same,Potency,[11],inactive
same,Potency,[5],inactive
same,Potency,[6],11.2 µM (active)
same,Potency,[8],12.6 µM (active)
COc1cc(N2CCC(N)CC2)ccc1Nc1ncc(Cl)c(-c2c[nH]c3ccccc23)n1,Potency,[1],28.2 µM (active)
same,Potency,[2],inactive
same,Potency,[3],3.98 µM (active)
same,Potency,[11],inactive
same,Potency,[6],15.8 µM (active)
same,Potency,[7],5.01 µM (active)
same,Potency,[8],8.91 µM (active)
same,Potency,[12],5.57 µM (active)
C=C1C(=O)O[C@H]2CC(=C)[C@H]3CC[C@@](C)(O)[C@@H]3CC12 (stereo partly specified),Potency,[1],inactive
same,Potency,[2],inactive
same,Potency,[3],inactive
same,Potency,[5],inactive
same,Potency,[9],inactive
C[C@@H](Nc1ncnc2[nH]c(-c3ccc(O)cc3)cc12)c1ccccc1,Potency,[1],22.4 µM (active)
same,Potency,[2],inactive
same,Potency,[4],inactive
same,Potency,[11],inactive
same,Potency,[5],inactive
same,Potency,[6],inactive
COc1cc2c(Nc3cc(F)c(Cl)c(Cl)c3)ncnc2cc1OCC1CCCN(C)CCC1,Potency,[10],12.6 µM (active)
same,Potency,[11],inactive
same,Potency,[5],15.8 µM (active)
same,Potency,[7],17.8 µM (active)
C=C1/C(=C/C=C2\CCC[C@]3(C)[C@@H]([C@H](C)CC[C@@H](O)C(C)(C)O)CC[C@@H]23)C[C@@H](O)C[C@@H]1O,Potency,[1],inactive
same,Potency,[2],inactive
same,Potency,[9],inactive
CC1=CC2/C=C(\C)CCC(O)C(=O)C(O)CC(=O)C23C(=O)NC(CC(C)C)C3C1C (stereo unspecified),Potency,[1],inactive
same,Potency,[2],inactive
same,Potency,[3],inactive
same,Potency,[4],inactive
same,Potency,[11],inactive
same,Potency,[5],inactive
same,Potency,[6],inactive
same,Potency,[8],inactive
same,Potency,[9],inactive
C=C1C(=O)OC2/C=C(\COC(C)=O)CC/C=C(\C=O)CC(OC(=O)CC(C)C)C12 (stereo unspecified),Potency,[1],inactive
same,Potency,[3],inactive
same,Potency,[4],8.91 µM (active)

# Reference: PubChem BioAssay (NCATS)
